Results: PubChem BioAssay (NCI)
About 79,000 compounds went through this panel and 15% of them were active in at least one assay; those are over-represented in the sample as a whole. Activity calls are given as the source filed them. No stated cut-off is given here; in the data, active means growth inhibition above about 70%; inactive means the rest.

Key:
[1] = NCI Yeast Anticancer Drug Screen. Data for the rad52 strain (AID 147);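 further: 0% = growth of vehicle-treated control cultures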; details: S. cerevisiae rad52 mutant growth inhibition, hits give high values
Method in brief: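 Inhibition of yeast growth, referenced to vehicle controls, was the measured output for a strain with defective DNA damage repair.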

[2] = NCI Yeast Anticancer Drug Screen. Data for the wt1 strain (AID 149);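 further: 0% = growth of vehicle-treated wt1 cultures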; details: S. cerevisiae wt1 strain (SPY 50644) growth inhibition, hits give high values
Method in brief: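 Growth inhibition read against vehicle controls after compound exposure of the wt1 yeast strain.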

[3] = NCI Yeast Anticancer Drug Screen. Data for the rad50EPP+ strain (AID 151);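 further: 0% = growth of vehicle-treated control cultures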; details: S. cerevisiae rad50 mutant strain, hits give high values
Method in brief: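 Genetically defined yeast (rad50EPP+, DNA damage repair alteration) is grown with compound, and inhibition of growth is expressed relative to vehicle-treated controls.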

[4] = NCI Yeast Anticancer Drug Screen. Data for the mgt1 strain (AID 153); details: S. cerevisiae mgt1 mutant growth inhibition, hits give high values
Method in brief: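 In the mgt1 strain, test compounds were added and growth inhibition was determined relative to vehicle-treated controls.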

[5] = NCI Yeast Anticancer Drug Screen. Data for the rad50 strain (AID 155);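 further: 0% = growth of vehicle-only cultures of the same strain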; details: S. cerevisiae rad50 strain growth inhibition, hits give high values
Method in brief: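 Readout: growth inhibition relative to vehicle-treated cultures. Compound exposure was carried out in a genetically defined yeast strain deficient in DNA damage repair.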

[6] = NCI Yeast Anticancer Drug Screen. Data for the mec2-1 strain (AID 157); details: S. cerevisiae mec2-1 strain, hits give high values
Method in brief: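 Each compound was tested on mec2-1 yeast, a strain altered in DNA damage repair or cell cycle control. Growth inhibition is reported relative to vehicle.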

[7] = NCI Yeast Anticancer Drug Screen. Data for the rad14 strain (AID 159);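 further: 0% = growth of vehicle-treated control cultures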; details: S. cerevisiae rad14 strain growth inhibition, hits give high values
Method in brief: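 Growth inhibition vs vehicle controls; genetically altered yeast strain (DNA damage repair defect) treated with test compounds.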

[8] = NCI Yeast Anticancer Drug Screen. Data for the sgs1 mgt1 strain (AID 161);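 further: 0% = growth of cultures given vehicle only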; details: S. cerevisiae sgs1 mgt1 strain, hits give high values
Method in brief: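 Inhibition of yeast growth, normalised to vehicle-treated controls, is reported for a strain bearing genetic alterations in DNA damage repair.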

[9] = NCI Yeast Anticancer Drug Screen. Data for the CLN2oe strain (AID 163);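 further: 0% = growth of vehicle-only control cultures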; details: S. cerevisiae CLN2oe strain, hits give high values
Method in brief: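 First, the altered yeast strain was treated with each compound; second, its growth was measured; finally, inhibition was derived by comparison with vehicle controls.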

[10] = NCI Yeast Anticancer Drug Screen. Data for the cln2 rad14 strain (AID 165);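 further: 0% = growth equal to vehicle treated cultures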; details: S. cerevisiae cln2 rad14 strain, hits give high values
Method in brief: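 Test compounds were added to cln2 rad14 yeast cultures; inhibition of growth was then determined by comparison with vehicle treatment.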

[11] = NCI Yeast Anticancer Drug Screen. Data for the bub3 strain (AID 167); details: S. cerevisiae bub3 mutant strain, hits give high values
Method in brief: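 Readout: yeast growth inhibition, expressed relative to vehicle-only wells. The test organism is a mutant strain from a panel with lesions in DNA repair or checkpoint genes.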

[12] = NCI Yeast Anticancer Drug Screen. Data for the wt2 strain (AID 169);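 further: 0% = growth of vehicle-treated yeast cultures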; details: S. cerevisiae wt2 strain growth inhibition, hits give high values
Method in brief: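 The panel's yeast strains carry defined changes in DNA repair or cell cycle genes. Each strain is grown with compound, and growth loss is scored relative to vehicle.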

[13] = NCI Yeast Anticancer Drug Screen. Data for the mlh1 strain (AID 171);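 further: 0% = growth of vehicle-treated control cultures of the same strain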; details: S. cerevisiae mlh1 strain growth inhibition, hits give high values
Method in brief: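 Inhibition values reflect reduced yeast growth in the presence of compound, referenced to vehicle controls, using a strain chosen for its alteration in DNA repair or cell cycle control.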

[14] = NCI Yeast Anticancer Drug Screen. Data for the sgs1 strain (AID 173);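 further: 0% = growth of vehicle-only control cultures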; details: S. cerevisiae sgs1 mutant, hits give high values
Method in brief: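 Vehicle-treated cultures served as reference for growth inhibition of a yeast strain altered in DNA damage repair or cell cycle control after compound exposure.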

[15] = NCI Yeast Anticancer Drug Screen. Data for the mlh1 rad18 strain (AID 175); details: S. cerevisiae mlh1 rad18 strain growth inhibition, hits give high values
Method in brief: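 Inhibition values reflect reduced growth of mutant yeast versus vehicle-treated controls following compound exposure; the mutations affect DNA damage repair.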

[16] = NCI Yeast Anticancer Drug Screen. Data for the rad18 strain (AID 177); details: S. cerevisiae rad18 mutant growth inhibition, hits give high values
Method in brief: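 Steps: expose repair-mutant yeast to compound; measure growth; express as inhibition relative to vehicle control.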

[17] = at 5.0 µM (retest, dose inferred, filed as 0.5)
[18] = at 50.0 µM (retest, dose inferred, filed as 5.0)

Measured: growth inhibition

C[n+]1c(/C=C/c2ccc(/C=N/NC(=O)c3ccc(C(=O)N/N=C/c4ccc(/C=C/c5cn6ccccc6[n+]5C)cc4)cc3)cc2)cn2ccccc21
active: [1]; at 1.2 µM 80% | [1]; at 3.7 µM 97% | [1]; at 11.0 µM 97% | [1]; at 33.0 µM 96% | [1]; at 100.0 µM 93% | [2]; at 3.7 µM 88% | [2]; at 11.0 µM 95% | [2]; at 33.0 µM 97% | [2]; at 100.0 µM 95% | [3]; at 3.7 µM 97% | [3]; at 11.0 µM 95% | [3]; at 33.0 µM 95% | [3]; at 100.0 µM 91% | [4]; at 3.7 µM 99% | [4]; at 11.0 µM 99% | [4]; at 33.0 µM 97% | [4]; at 100.0 µM 94% | [5]; at 1.2 µM 87% | [5]; at 3.7 µM 98% | [5]; [17] 79% | [5]; at 11.0 µM 97% | [5]; at 33.0 µM 95% | [5]; [18] 96% | [5]; at 50.0 µM 88.7% | [5]; at 100.0 µM 89% | [6]; at 3.7 µM 99% | [6]; [17] 92% | [6]; at 11.0 µM 98% | [6]; at 33.0 µM 97% | [6]; [18] 98% | [6]; at 50.0 µM 90.8% | [6]; at 100.0 µM 94% | [7]; at 3.7 µM 98% | [7]; at 11.0 µM 97% | [7]; at 33.0 µM 97% | [7]; at 100.0 µM 92% | [8]; [18] 98% | [8]; at 50.0 µM 85.7% | [9]; at 3.7 µM 91% | [9]; at 11.0 µM 91% | [9]; at 33.0 µM 95% | [9]; at 100.0 µM 89% | [10]; [18] 98% | [10]; at 50.0 µM 85.7% | [11]; at 3.7 µM 98% | [11]; at 11.0 µM 98% | [11]; at 33.0 µM 97% | [11]; at 50.0 µM 90.9% | [11]; at 100.0 µM 93% | [12]; at 3.7 µM 98% | [12]; at 11.0 µM 96% | [12]; at 33.0 µM 98% | [12]; at 100.0 µM 97% | [13]; at 3.7 µM 99% | [13]; at 11.0 µM 98% | [13]; at 33.0 µM 97% | [13]; at 100.0 µM 94% | [14]; at 3.7 µM 98% | [14]; at 11.0 µM 99% | [14]; at 33.0 µM 98% | [14]; at 100.0 µM 95% | [15]; [17] 90% | [15]; [18] 98% | [15]; at 50.0 µM 91.7% | [16]; at 3.7 µM 98% | [16]; at 11.0 µM 95% | [16]; at 33.0 µM 96% | [16]; at 100.0 µM 93%
inactive: [2]; at 1.2 µM 25% | [3]; at 1.2 µM 58% | [4]; at 1.2 µM 42% | [6]; at 1.2 µM 62% | [7]; at 1.2 µM 62% | [8]; [17] 64% | [9]; at 1.2 µM 47% | [10]; [17] 33% | [11]; at 1.2 µM 41% | [11]; [17] 8% | [11]; [18] 4% | [12]; at 1.2 µM 45% | [13]; at 1.2 µM 52% | [14]; at 1.2 µM 56% | [16]; at 1.2 µM 46%
